In PubChem BioAssay AID1159580 (chemical genetic matrix, 2015):
Out of some 5,500 compounds screened, about 2,000 (36%) were called active. Inconclusive results (about 18%) are left out. No stated cut-off is given here; in the data, active means normalized growth mostly below about 0.91 (no sharp cut-off); inconclusive means no clear call, values can overlap the other calls; inactive means mostly above about 0.92. The list shows a part of the results.

Assay: chemical genetic growth profiling, strain panel (AID 1159580);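 further: tested at 20 µM; growth read once vehicle control cultures reached saturation at 30 °C; 1 = growth at the plate median or of vehicle wells; lower values mean less growth of the strain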
Conditions: growth OD

Measured: normalized growth

C=C1C2CCC3(C)C(c4ccoc4)OC(=O)CC13OC1CC(OC(C)=O)C(C)(C)C(CC(=O)OC)C12C (stereo unspecified)
active: S. cerevisiae deletion strains, locus YKL068W, hits give low values 1.17 [resistant] | S. cerevisiae deletion strains, locus YKL085W, strain MDH1 (second series), hits give low values 1.08 [resistant] | S. cerevisiae deletion strains, locus YKL085W, strain MDH1, hits give low values 1.08 [resistant]
inactive: S. cerevisiae deletion strains, locus YJL168C, strain set2, hits give low values 0.998 | S. cerevisiae deletion strains, locus YJL187C, strain SWE1 (second series), hits give low values 1 | S. cerevisiae deletion strains, locus YJR043C, strain POL32, hits give low values 1.02 | S. cerevisiae deletion strains, locus YKL160W, strain elf1, hits give low values 1.01 | S. cerevisiae deletion strains, locus YKR001C, strain vps1, hits give low values 1.02 | S. cerevisiae deletion strains, locus YKR026C, strain gcn3, hits give low values 1 | S. cerevisiae deletion strains, locus YKR091W, strain srl3, hits give low values 1 | S. cerevisiae deletion strains, locus YLL001W, strain dnm1, hits give low values 1.01 | S. cerevisiae deletion strains, locus YLL026W, hits give low values 1 | S. cerevisiae deletion strains, locus YLL041C, strain sdh2, hits give low values 1 | S. cerevisiae deletion strains, locus YLR027C, strain aat2, hits give low values 0.991 | S. cerevisiae deletion strains, locus YLR039C, strain RIC1, hits give low values 0.988 | S. cerevisiae deletion strains, locus YLR058C, strain SHM2, hits give low values 1 | S. cerevisiae deletion strains, locus YLR102C, strain apc9, hits give low values 1.01 | S. cerevisiae deletion strains, locus YLR221C, strain rsa3, hits give low values 0.995 | S. cerevisiae deletion strains, locus YLR258W, strain gsy2, hits give low values 0.994 | S. cerevisiae deletion strains, locus YLR262C, strain YPT6 (second series), hits give low values 0.972 | S. cerevisiae deletion strains, locus YLR262C, strain YPT6, hits give low values 0.933 | S. cerevisiae deletion strains, locus YLR268W, strain sec22, hits give low values 0.984 | S. cerevisiae deletion strains, locus YLR320W, strain mms22, hits give low values 1.01 | S. cerevisiae deletion strains, locus YLR342W, strain FKS1, hits give low values 0.992 | S. cerevisiae deletion strains, locus YLR357W, strain rsc2, hits give low values 1.02 | S. cerevisiae deletion strains, locus YLR370C, strain arc18, hits give low values 0.998 | S. cerevisiae deletion strains, locus YLR371W, strain rom2, hits give low values 1.01 | S. cerevisiae deletion strains, locus YLR384C, strain iki3, hits give low values 1.01 | S. cerevisiae deletion strains, locus YLR418C, strain cdc73, hits give low values 0.983 | S. cerevisiae deletion strains, locus YML016C, strain PPZ1, hits give low values 1.03 | S. cerevisiae deletion strains, locus YML032C, strain rad52, hits give low values 0.999 | S. cerevisiae deletion strains, locus YML120C, strain ndi1, hits give low values 1.01 | S. cerevisiae deletion strains, locus YML124C, strain tub3, hits give low values 0.993 | S. cerevisiae deletion strains, locus YMR058W, strain fet3, hits give low values 1.02 | S. cerevisiae deletion strains, locus YMR078C, strain ctf18, hits give low values 0.988 | S. cerevisiae deletion strains, locus YMR125W, strain sto1, hits give low values 1.01 | S. cerevisiae deletion strains, locus YMR129W, hits give low values 1 | S. cerevisiae deletion strains, locus YMR205C, strain PFK2, hits give low values 0.97 | S. cerevisiae deletion strains, locus YMR223W, strain ubp8, hits give low values 0.991 | S. cerevisiae deletion strains, locus YMR231W, strain pep5, hits give low values 1 | S. cerevisiae deletion strains, locus YMR307W, strain GAS1, hits give low values 1.03 | S. cerevisiae deletion strains, locus YNL067W, strain RPL9B, hits give low values 0.998 | S. cerevisiae deletion strains, locus YNL071W, strain lat1, hits give low values 1.01 | S. cerevisiae deletion strains, locus YNL153C, strain GIM3, hits give low values 1.02 | S. cerevisiae deletion strains, locus YNL209W, strain ssb2, hits give low values 1.02 | S. cerevisiae deletion strains, locus YNL233W, strain BNI4, hits give low values 1 | S. cerevisiae deletion strains, locus YNL248C, strain rpa49, hits give low values 1.02 | S. cerevisiae deletion strains, locus YNL250W, strain rad50, hits give low values 0.982 | S. cerevisiae deletion strains, locus YNL271C, strain bni1, hits give low values 1 | S. cerevisiae deletion strains, locus YNL298W, strain CLA4, hits give low values 0.997 | S. cerevisiae deletion strains, locus YNL307C, strain MCK1, hits give low values 0.999 | S. cerevisiae deletion strains, locus YNL322C, strain KRE1 (second series), hits give low values 1.02 | S. cerevisiae deletion strains, locus YNR049C, strain mso1, hits give low values 1.02 | S. cerevisiae deletion strains, locus YNR052C, strain pop2, hits give low values 1.01 | S. cerevisiae deletion strains, locus YOL006C, strain TOP1, hits give low values 0.984 | S. cerevisiae deletion strains, locus YOL012C, strain htz1 1.69 | S. cerevisiae deletion strains, locus YOL147C, strain pex11, hits give low values 0.999 | S. cerevisiae deletion strains, locus YOR001W, strain rrp6, hits give low values 1.03 | S. cerevisiae deletion strains, locus YOR061W, strain CKA2, hits give low values 1.01 | S. cerevisiae deletion strains, locus YOR069W, strain VPS5, hits give low values 1.01 | S. cerevisiae deletion strains, locus YOR070C, strain gyp1, hits give low values 1.02 | S. cerevisiae deletion strains, locus YOR080W, strain dia2, hits give low values 1.01 | S. cerevisiae deletion strains, locus YOR083W, strain WHI5, hits give low values 1 | S. cerevisiae deletion strains, locus YOR106W, strain vam3, hits give low values 0.999 | S. cerevisiae deletion strains, locus YOR136W, strain idh2, hits give low values 0.989 | S. cerevisiae deletion strains, locus YOR144C, strain elg1, hits give low values 1 | S. cerevisiae deletion strains, locus YOR184W, strain ser1, hits give low values 1 | S. cerevisiae deletion strains, locus YOR265W, strain rbl2, hits give low values 1.01 | S. cerevisiae deletion strains, locus YOR270C, strain vph1, hits give low values 0.951 | S. cerevisiae deletion strains, locus YOR290C, strain snf2, hits give low values 0.996 | S. cerevisiae deletion strains, locus YOR316C, strain cot1, hits give low values 1.01 | S. cerevisiae deletion strains, locus YPL051W, strain arl3, hits give low values 1.01 | S. cerevisiae deletion strains, locus YPL078C, strain atp4, hits give low values 1 | S. cerevisiae deletion strains, locus YPL106C, strain sse1, hits give low values 0.989 | S. cerevisiae deletion strains, locus YPL240C, strain hsp82, hits give low values 1.02 | S. cerevisiae deletion strains, locus YPR119W, strain clb2, hits give low values 0.998 | S. cerevisiae deletion strains, locus YPR141C, strain kar3, hits give low values 1.01 | S. cerevisiae deletion strains, locus YPR163C, strain tif3, hits give low values 0.991 | S. cerevisiae deletion strains, locus YPR167C, strain met16, hits give low values 1 | S. cerevisiae deletion strains, strain wtn01, hits give low values 0.983 | S. cerevisiae strains, strain wild type, hits give low values 1.01
